An excerpt weighted towards active compounds, which were near 16% of everything screened.
TDP1 cell noCPT – qHTS for Inhibitors of human tyrosyl-DNA phosphodiesterase 1 (TDP1): qHTS in cells in absence of CPT. 15% of 420,000 active. DT40 Tdp1-/- hTDP1 cells, no CPT, ATP luminescence, 48 h. Potency, µM (top dose mostly 46.2 µM), for inactives: at the top dose activity change, negative = growth inhibition, usual class: inhibitors; note: potency is the fitted concentration of half-maximal effect; % is set by controls: 0 for no effect and ±100 for the full control effect; nearly all actives have a fitted effect of over 55% in size
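DT40 Tdp1-/-;hTDP1 cells, no CPT (DMSO vehicle only), 400 cells/well; compounds pin-transferred; ≥48 hr, 37 °C; CellTiter-Glo 30 min RT dark, luminescence read.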
TDP1 cell CPT – qHTS for Inhibitors of human tyrosyl-DNA phosphodiesterase 1 (TDP1): qHTS in cells in presence of CPT | chicken DT40 Tdp1-/-;hTDP1 cells + 20 nM CPT, ATP luminescence, 48 h | Potency, µM (series often up to 46.2 µM), inactives show at the top dose activity change, negative = growth inhibition, hits mostly inhibitors | 12% of 420,000 active | AID 686979, 2013; note: potency is the fitted concentration of half-maximal effect; % is set by controls: 0 for no effect and ±100 for the full control effect; nearly all actives have a fitted effect of over 55% in size
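Chicken DT40 Tdp1-/- cells complemented with human TDP1, 400 cells/well, exposed to compounds plus 20 nM camptothecin for at least 48 h at 37 C; viability read as ATP content by CellTiter-Glo luminescence.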
uPA generation – qHTS for Inhibitors of Cell Surface uPA Generation; 0.31% of 330,000 active; cell surface uPA generation assay, qHTS; Potency, µM (highest dose often 38.3 µM), without a hit: at the top dose activity change, negative = inhibition, actives largely listed as inhibitors; active = well fitted inhibition curve with a large enough effect; inconclusive = small, poorly fitted or top-dose-only effect; inactive = no such curve, though single readings can be large or run the other way; tested in mouse RAW 264.7 cells; note: potency is the fitted concentration of half-maximal effect; % is set by controls: 0 for no effect and ±100 for the full control effect; nearly all actives have a fitted effect of over 55% in size
miR-21 act – qHTS Assay for Modulators of miRNAs and/orActivators of miR-21 | HeLa miR-21 FLuc reporter, luciferase, 48 h | Potency, µM (series often up to 38.3 µM), inactives show at the top dose activity change, positive = activation, usual class: activators | 340,000 tested, under 10 active | AID 2288, 2010;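 note: % of control where 0% means no effect; miR-21 action dims this reporter so a rising signal means less miR-21 action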
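Compounds were titrated across several concentrations (up to approximately 40 uM) and incubated 48 hours with HeLa miR-21-FLuc reporter cells (miR-21 target sequence downstream of FLuc, endogenous miR-21). Readout was firefly luciferase luminescence after lytic detection reagent.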
TDP1 block – qHTS Assay for Inhibitors of Tyrosyl-DNA Phosphodiesterase (TDP1); recombinant TDP1, AlphaScreen DNA substrate cleavage; Potency, µM (doses to about 130 µM), for inactives: top-dose activity change, negative = inhibition, usual class: inhibitors; 0.28% of 350,000 active; note: potency is the fitted concentration of half-maximal effect; % is set by controls: 0 for no effect and ±100 for the full control effect; nearly all actives have a fitted effect of over 40% in size
Target sequence (Q9NUW8 whole entry, looked up): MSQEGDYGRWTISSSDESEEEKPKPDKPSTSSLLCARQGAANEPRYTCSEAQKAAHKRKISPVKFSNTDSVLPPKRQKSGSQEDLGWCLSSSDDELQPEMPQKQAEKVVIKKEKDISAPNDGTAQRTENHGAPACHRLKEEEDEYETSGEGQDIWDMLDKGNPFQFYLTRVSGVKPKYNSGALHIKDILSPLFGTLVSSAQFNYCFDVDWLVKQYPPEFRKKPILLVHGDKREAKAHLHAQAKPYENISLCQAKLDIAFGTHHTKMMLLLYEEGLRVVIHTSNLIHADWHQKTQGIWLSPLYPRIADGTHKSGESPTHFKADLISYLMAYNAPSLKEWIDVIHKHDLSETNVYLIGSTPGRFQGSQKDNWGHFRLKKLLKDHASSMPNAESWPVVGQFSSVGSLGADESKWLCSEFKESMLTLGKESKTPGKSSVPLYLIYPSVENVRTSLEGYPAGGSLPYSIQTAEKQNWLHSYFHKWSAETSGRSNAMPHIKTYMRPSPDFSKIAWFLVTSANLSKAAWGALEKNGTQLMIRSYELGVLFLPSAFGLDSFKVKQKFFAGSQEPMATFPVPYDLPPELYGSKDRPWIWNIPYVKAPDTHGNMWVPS
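AlphaScreen read-out: signal falls as enzyme removes the 3' tyrosine-FITC from a 5'-biotinylated DNA oligo (15 nM, 5 min, RT). Enzyme was E. coli-made recombinant Tdp1 at 1 nM, exposed to compound for 15 min beforehand; beads 10 ug/ml, 10 min.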
Numbers without * were called inactive; [ ] = dose if it differs, or a comment. Unless noted, calls come from the whole dose curve; as a rule, active = well fitted curve in the direction sought with a large enough effect; inconclusive = small, poorly fitted or top-dose-only effect, or another doubt; inactive = no such curve, though single readings can be large; an effect the other way counts as inactive or inconclusive.

For NS(=O)(=O)c1ccc(CCNC(=O)CN2CCN(Cc3cccc(C(F)(F)F)c3)CC2)cc1 the results were TDP1 cell noCPT 23.1µM*, TDP1 cell CPT 23.1µM*, uPA generation 3.4%, miR-21 act 17.8% and TDP1 block 12.3%.
`CCCCC(=O)N(C)c1c(CC)nc2c(OCc3cccc(Cl)c3)cccn12` gave TDP1 cell noCPT 23.1µM* and TDP1 cell CPT inconclusive.
Screening Nc1c(C=C2C=CC(=O)C=C2)c(=O)nc2snc(SCc3ccccc3)n12 returned TDP1 cell noCPT -17.9%, TDP1 cell CPT -18.0%, uPA generation -10.8%, miR-21 act -56.6% and TDP1 block 2.5%.
`C#C[C@]1(O)CCC2C3CCC4=CC(=O)CCC4C3CC[C@@]21C` (some centres not stated) gave TDP1 block 10.7%[56.1 µM].
For COc1ccc(CNC(=O)CCc2nc3cccnc3n2Cc2ccc(OC)cc2)cc1 the results were TDP1 cell noCPT -18.0%, TDP1 cell CPT -4.8%, miR-21 act -7.9% and TDP1 block 6.9%.
`COCCn1c(=NC(=O)CCS(=O)(=O)c2ccccc2)sc2cc(C(=O)OC)ccc21` gave TDP1 cell noCPT 17.1%, TDP1 cell CPT 5.1%, uPA generation 4.9%, miR-21 act -0.2% and TDP1 block -8.8%.
Screening COc1ccc(CCNC(=O)CSc2nc(C)cc(C)n2)cc1OC returned TDP1 cell noCPT 10.9%, TDP1 cell CPT 7.5%, uPA generation 7.7%, miR-21 act 1.2% and TDP1 block -7.6%.
`COc1ccc(-c2[nH]c(-c3ccccc3)nc2SCC(=O)Nc2nccs2)cc1` gave TDP1 cell noCPT 23.1µM*, TDP1 cell CPT 18.4µM*, uPA generation 6.5%, miR-21 act 13.9% and TDP1 block 2.6%.
`CCc1ccc(-c2csc(NC(=O)C3=NN(c4ccccc4)C(=O)CC3)n2)cc1` gave TDP1 cell noCPT 25.9µM*, TDP1 cell CPT inconclusive, uPA generation 1.9%, miR-21 act -11.9% and TDP1 block 5.4%.
For COc1ccc(Br)cc1S(=O)(=O)Nc1cc(-c2cn3ccccc3n2)ccc1C the results were TDP1 cell noCPT 13µM*, TDP1 cell CPT inconclusive, miR-21 act 7.7% and TDP1 block 4.7%.
`O=C(CN1C(=O)C2C3C=CC(C3)C2C1=O)NCCc1ccccc1` (configuration not stated) gave TDP1 cell noCPT 23.1µM*, TDP1 cell CPT 11.6µM*, uPA generation 0.6%, miR-21 act -19.4% and TDP1 block -6.2%.
Screening CSc1nc2nc3c(cc2c(=O)n1-c1ccccc1C)CCCC3 returned TDP1 cell noCPT 7.31µM*, TDP1 cell CPT 7.31µM*, uPA generation -8.1%, miR-21 act 27.1% and TDP1 block 2.8%.
`CCCCON1C(=O)c2cccc3cccc(c23)C1=O` gave TDP1 cell noCPT inconclusive, TDP1 cell CPT 11.9%, uPA generation 4.8%, miR-21 act -34.9% and TDP1 block 35.5µM*.
Screening O=C(NNC(=O)C1CCN(Cc2ccc(Cl)c(Cl)c2)CC1)c1cccs1 returned TDP1 cell noCPT 16.4µM*, TDP1 cell CPT -1.2%, miR-21 act -2.1% and TDP1 block 8.1%.
Screening CC(=O)Nc1nc2nc(-c3ccccc3)cc(-c3ccccc3)n2n1 returned TDP1 cell noCPT inconclusive, TDP1 cell CPT inconclusive, uPA generation -5.3%, miR-21 act -5.6% and TDP1 block 9.8%.
O=C1C(=Cc2ccccc2[N+](=O)[O-])Cc2ccccc21 was read as TDP1 cell noCPT 3.26µM* and TDP1 cell CPT 2.59µM*.
Clc1ccc(Nc2ncnc3c2cnn3-c2ccccc2)cc1 was read as TDP1 cell noCPT inconclusive, TDP1 cell CPT inconclusive, uPA generation 8.2%, miR-21 act -15.3% and TDP1 block 5.2%.
